“And” between values parts separate entries of the source, which are not always exact repeats. Equal entries are not always repeated. The campaign covered roughly 400,000 compounds. About 3,700 (0.93%) were called active. Not shown: some 3% with an inconclusive outcome. The list comes from a sample in which actives are over-represented; it also holds similar structures and randomly drawn compounds. A structure can be active in one record and inactive in another. A number with no mark means an inactive call. The call rests on the fitted dose curve; in most records, active means well fitted inhibition curve with a large enough effect; inconclusive means small, poorly fitted or top-dose-only effect, or another doubt; inactive means no such curve, though single readings can be large or run the other way.
What follows are compounds tested against Vitamin D3 receptor (Homo sapiens) (UniProt P11473) (assay: Inhibitors of the vitamin D receptor (VDR): qHTS). Settings: VDR-SRC2-3 peptide fluorescence polarization, 2 h; max response, negative = inhibition: active compounds read low.
Chain of Vitamin D3 receptor (Homo sapiens) (P11473 whole entry, looked up): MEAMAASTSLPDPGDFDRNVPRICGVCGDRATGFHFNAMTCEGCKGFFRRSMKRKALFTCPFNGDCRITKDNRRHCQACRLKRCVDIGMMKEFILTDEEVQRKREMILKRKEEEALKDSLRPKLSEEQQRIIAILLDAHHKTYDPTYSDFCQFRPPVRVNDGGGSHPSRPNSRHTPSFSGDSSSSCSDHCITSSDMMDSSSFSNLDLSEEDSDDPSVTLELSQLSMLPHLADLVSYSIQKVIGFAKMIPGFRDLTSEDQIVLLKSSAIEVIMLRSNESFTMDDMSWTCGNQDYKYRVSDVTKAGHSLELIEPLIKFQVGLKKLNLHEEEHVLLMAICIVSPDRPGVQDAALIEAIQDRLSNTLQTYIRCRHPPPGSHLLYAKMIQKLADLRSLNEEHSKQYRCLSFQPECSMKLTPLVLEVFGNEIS
How it was run: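 Reagent solutions, kept cold and dark, are dispensed first; compounds are then pinned in at 23 nl, plates briefly spun, and incubated 2 h at ambient temperature. Inhibition of VDR–SRC2-3 peptide binding is read by fluorescence polarization.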
`CCOc1ccc(S(=O)(=O)N2CCN(C(=S)NCC3CCCO3)CC2)cc1` (centres undefined) showed a max response, negative = inhibition of 28.2%. `Cc1ccc(C)c(NC(=S)NCC(c2cccnc2)N2CCOCC2)c1` (centres undefined) showed a max response, negative = inhibition of -7.85%. Compound `CC(C)Cn1c(=O)c2ccccc2n2c(-c3cccc(Cl)c3)nnc12` has a max response, negative = inhibition of 21.6%. For `COc1ccccc1OCC(=O)Nc1nnc2n1CCS2`, the max response, negative = inhibition was -3.73%. In the case of `CN(C)c1ccc(/C=N/NC(=O)C(O)c2ccc(Br)cc2)cc1` (centres undefined), the max response, negative = inhibition was 5.61%. Work on `CCc1ccccc1NC(=O)CSc1nc(C)c(C(=O)Nc2ccccc2)c(-c2ccc(Cl)cc2)c1C#N` yielded a max response, negative = inhibition of 5.32%. Compound `CCc1ccccc1OCCSc1nc(-c2cccs2)nc2cc(=O)[nH]n12` has a max response, negative = inhibition of -2.15%. With `Cc1nnc(Sc2nc3c(c(=O)[nH]c(=O)n3C)n2Cc2ccccc2)s1` the max response, negative = inhibition was -19.6%. `O=C(CN1CCOCC1)Nc1cccc([N+](=O)[O-])c1` gave a max response, negative = inhibition of -1.57%. `Oc1c(C(c2ccccc2Cl)N2CCOCC2)sc2nc(-c3ccco3)nn12` (centres undefined) gave a max response, negative = inhibition of 10.6%. With `N#Cc1ccccc1-n1c(N)c(C(=O)N2CCCC2)sc1=S` the Potency was 50.1 µM (active). Work on `CCOC(=O)c1cc2c(=O)n3ccccc3nc2n(CC2CCCO2)c1=NC(=O)c1ccccc1F` (centres undefined) yielded a max response, negative = inhibition of -16%. In the case of `CC(C)Oc1ccc(NC(=O)c2cc3ccccc3o2)cc1`, the max response, negative = inhibition was 10.8%. `O=C1/C(=C\c2ccc(O)cc2)CCC1CNc1ccc(Cl)cc1` (centres undefined) was tested, and the Potency was 79.4 µM (active). For `CCOC(=O)c1c(S(=O)(=O)N2CCCC(C(=O)NCc3ccc(F)cc3)C2)c(C)n(CC)c1C` (centres undefined), the max response, negative = inhibition was 12%. `CC(C)(C)c1ccc(S(=O)(=O)N2CCN(C(=O)c3cc(-c4ccc(Br)cc4)n[nH]3)CC2)cc1` gave a max response, negative = inhibition of 0.49%. With `O=C(CSc1nnc(CNC(=O)c2ccccc2)n1-c1ccc(F)cc1)Nc1ccccc1F` the max response, negative = inhibition was 2.71%. For `CC(=O)Oc1c2c(c3c(c1CC=C(C)C)O[C@@]14C(=CC5CC1C(C)(C)OC4(C/C=C(\C)C(=O)O)C5=O)C3=O)OC(C)(CCC=C(C)C)C=C2` (some centres undefined), the Potency was 3.16 µM (active). For `COCCn1c(CCC(=O)Nc2cc(C)ccc2C)nc2cccnc21`, the max response, negative = inhibition was 7.95%. Compound `COC(=O)c1ccc(NC(=O)CSc2n[nH]c(-c3ccccc3)n2)cc1` has a max response, negative = inhibition of 9.27%. In the case of `Clc1cccc(-n2ncc3c(NCCc4ccccc4)ncnc32)c1`, the max response, negative = inhibition was 2.94%. `CCOc1ccc(CNC(=O)c2cc(=O)[nH]c3ccc(S(=O)(=O)N4CCCCC4)cc23)cc1` gave a max response, negative = inhibition of 6.6%. `O=C(C1CCC(Cn2c(=O)c3sccc3n(Cc3ccccc3F)c2=O)CC1)N1CCCCC1` (centres undefined) gave a max response, negative = inhibition of 8.9%. With `Cc1cccc(OCCSc2nc3ccc(NC(=O)COc4ccccc4C)cc3s2)c1` the max response, negative = inhibition was 4.41%. With `CSc1ccccc1C(=O)Nc1cccc(C(C)=O)c1` the Potency was 39.8 µM (active). `Cc1ccc(Cl)cc1N1CCN(C(=O)c2cn(C)c3ccc(S(=O)(=O)N(C)C4CCCCC4)cc3c2=O)CC1` showed a max response, negative = inhibition of -5.35%. `O=C1c2ccccc2C(=O)N1c1ccc(S(=O)(=O)N2CCOCC2)c2ccccc12` was tested, and the max response, negative = inhibition was -4.23%. Compound `COc1cc(C(=O)Nc2ccc(-n3c(C)nc4ccccc4c3=O)cc2)cc(OC)c1OC` has a max response, negative = inhibition of -3.22%. Work on `CN(Cc1ccccc1)C(=O)c1cc2c(=O)n(C)c3ccccc3c2s1` yielded a max response, negative = inhibition of -5.87%. With `COc1ccc(NC(=O)CCCc2nnc3n(CCC(C)C)c(=O)c4sccc4n23)c(OC)c1` the max response, negative = inhibition was -1.71%. Work on `COc1ccc(OC)c(-c2noc(N3CCN(c4cc(Cl)ccc4C)CC3)n2)c1` yielded a max response, negative = inhibition of 13.2%. `COc1cc(/C=C2\SC(=O)NC2=O)ccc1OCc1ccc(Cl)nc1` gave a max response, negative = inhibition of 3.39%. For `O=c1[nH]c(/C=C/c2cccc(Br)c2)nc2ccccc12`, the max response, negative = inhibition was -10.9%. In the case of `COc1cc(C(=O)N(Cc2ccc(C(C)C)cc2)C2CCS(=O)(=O)C2)cc(OC)c1OC` (centres undefined), the max response, negative = inhibition was -4.09%. For `O=c1cnc2cnc(Nc3ccccc3)nc2n1Cc1ccc(F)cc1`, the max response, negative = inhibition was -4.57%. With `Cc1ccc(CNC(=O)CCc2c(C)nc3nc(CNC(=O)OC(C)(C)C)nn3c2C)cc1` the max response, negative = inhibition was 6.84%. With `CC1=C/C(=N\OS(=O)(=O)c2ccccc2)C=CC1=O` the Potency was 31.6 µM (active). `CCOC(=O)c1c(C)[nH]c(CCC(=O)Nc2ccc(OC)c(OC)c2)c1C` showed a max response, negative = inhibition of -6.79%. Compound `CC(C)(C)C(=O)CSc1nc2ccccc2o1` has a max response, negative = inhibition of -1.66%. With `CC(=O)N1c2ccc(S(=O)(=O)N3CCCCCC3)cc2CC1C(=O)NCc1ccccc1C` (centres undefined) the max response, negative = inhibition was 5.71%. With `CCCS(=O)(=O)N1CCC(CCOc2ccccc2)(C(=O)OCC)CC1` the max response, negative = inhibition was -9.73%. In the case of `COc1cccc(-c2cc(C(=O)Nc3ccc(C)cc3)[nH]n2)c1`, the max response, negative = inhibition was -3.16%. `Cc1c2cnn(-c3ccccc3)c(=O)c2c(C)n1C(C)C(=O)Nc1ccc(Br)cc1F` (centres undefined) was tested, and the max response, negative = inhibition was 11.8%. Compound `CCOc1ccc2nc(N3CCCC(C(=O)Nc4cc(C)ccc4C)C3)sc2c1` (centres undefined) has a max response, negative = inhibition of 5.91%. In the case of `O=C(CCN1CCc2ccccc2C(O)(c2ccccc2)C1)c1ccc2c(c1)OCCO2` (centres undefined), the Potency was 35.5 µM (active). Compound `COc1ccc(CCn2cc3c(c2-c2ccc(Br)cc2)c(=O)n(C)c(=O)n3C)cc1OC` has a max response, negative = inhibition of -7.8%. For `Cc1csc(NC(=O)c2ccc(-c3ccc(Cl)cc3Cl)o2)n1`, the max response, negative = inhibition was -1.72%. `COc1ccc(NC(=O)c2sc3nc[nH]c(=O)c3c2C)cc1` showed a max response, negative = inhibition of 6.76%. For `Oc1cc(O)c2c(c1)OC(c1ccc(O)c(O)c1)C(O)C2` (centres undefined), the Potency was 35.5 µM (active) and the max response, negative = inhibition was -19.6%. For `CN(C)C(=S)N=c1ssc(=S)n1Cc1ccco1`, the Potency was 44.7 µM (active). With `CCOC(=O)C1C/C(=C\C(C)=O)c2cccc(C(F)(F)F)c2O1` (centres undefined) the max response, negative = inhibition was -3.65%. With `Oc1c(Cl)cc(Cl)c(Cl)c1Cc1c(O)c(Cl)cc(Cl)c1Cl` the Potency was 44.7 µM (active). In the case of `CCOc1cccc(CC(=O)N2CCc3c([nH]c4ccccc34)C2c2ccc(F)cc2)c1OCC` (centres undefined), the max response, negative = inhibition was 6.55%. `O=C(Nc1ccccc1-c1ccccc1)c1ccccc1[N+](=O)[O-]` showed a max response, negative = inhibition of -7.79%. In the case of `O=C(NCCc1ccc(Cl)cc1)c1ccc2c(c1)N(Cc1ccc(F)cc1)C(=O)CS2`, the max response, negative = inhibition was -1.91%. Compound `CCOc1ccc(NC(=O)CSc2nnc3c(n2)[nH]c2ccc(S(=O)(=O)N4CCOCC4)cc23)cc1` has a max response, negative = inhibition of 3.89%. `COc1cc(OC)c(NC(=O)Cc2ccc(-n3c(C)nc4cccnc43)cc2)cc1Cl` gave a max response, negative = inhibition of 1.5%. `Cc1ccc(-c2nn3c(=O)cc(CN4CCN(S(=O)(=O)c5ccc(Cl)cc5)CC4)nc3s2)cc1` showed a max response, negative = inhibition of 6.31%. In the case of `O=C(/C=C/c1ccc(Cl)cc1Cl)c1cccnc1`, the Potency was 20 µM (active). Work on `Cc1ccc(C(=O)Nc2ccc(OCc3cc(=O)n4c(C)csc4n3)cc2)cc1` yielded a max response, negative = inhibition of -1.83%. With `Cc1ccc(-n2c(N)c(C(=O)N3CCOCC3)sc2=S)c(C)c1` the Potency was 79.4 µM (active). With `CCOc1ccc(-n2c(N)c(C(=O)NCC3CCCO3)sc2=S)cc1` (centres undefined) the Potency was 79.4 µM (active). `O=C(CSc1nnnn1C1CCCC1)N1CCCCC1` showed a max response, negative = inhibition of 12.7%. Work on `O=C(NC1CC(=O)N(c2ccc(F)cc2)C1)C1CCCCC1` (centres undefined) yielded a max response, negative = inhibition of -2.82%. `Nc1nc2nc(Cl)[nH]c2c(=O)[nH]1` gave a max response, negative = inhibition of -11.6%. `Cc1cc(C(=O)NNS(=O)(=O)c2ccccc2C(F)(F)F)nn1C(C)(C)C` gave a max response, negative = inhibition of 3.25%. Compound `CC(Sc1nc(-c2ccccc2)cc(C(F)(F)F)n1)C(=O)Nc1ccc2c(c1)OCO2` (centres undefined) has a max response, negative = inhibition of -18.9%. Work on `Cc1c(C(=O)Nc2cccc(Cl)c2)oc2ccc(S(=O)(=O)N3CCOCC3)cc12` yielded a max response, negative = inhibition of -9.71%. Compound `Nc1ncnc2c1c(I)cn2[C@@H]1C[C@H](N)[C@@H](O)[C@H]1O` has a max response, negative = inhibition of -8.19%. With `Cc1[nH][nH]c(=O)c1C(c1ccc(-c2ccc(Cl)cc2)o1)c1c(C)[nH][nH]c1=O` the Potency was 79.4 µM (active). With `CCOC(=O)C1(CCOC)CCN(Cc2ccc(C(=O)OC)cc2)CC1` the max response, negative = inhibition was 15.5%. For `Cc1cccc(C)c1Nc1c(-c2ccccc2O)nc2ncccn12`, the max response, negative = inhibition was 11.5% and -13.4%. Work on `Cc1ccc(C(NC(=O)N2CCCC2)C(Cl)(Cl)Cl)cc1F` (centres undefined) yielded a max response, negative = inhibition of 6.9%. Work on `COc1cccc2c1cc1c(=O)n(CC(=O)N3CCN(c4cccc(Cl)c4)CC3)nc(C)n12` yielded a max response, negative = inhibition of -15.1%. In the case of `O=[N+]([O-])/C=C/c1ccc2c(ccn2Cc2ccccc2)c1`, the Potency was 6.31 µM (active). `CCC(C(=O)Nc1ccc(C(C)C)cc1)c1ccccc1` (centres undefined) gave a max response, negative = inhibition of -16.3%. `Cc1ccc(Cn2cc(CCC(=O)NCc3ccc(OC(C)C)cc3)c3ccccc32)cc1` gave a max response, negative = inhibition of 7.91%. `CCOc1ccc(N(Cc2ccccc2)C(=O)c2nc(S(C)(=O)=O)ncc2Cl)cc1` was tested, and the Potency was 12.6 µM (active). With `COc1ccc2c(c1)c(N1CCCC1=O)c(C(=O)Nc1ccccc1C(F)(F)F)n2C` the max response, negative = inhibition was 13.2%. In the case of `Cc1cccc(N2CCN(C(=O)c3oc(=O)c4ccccc4c3-c3ccccc3)CC2)c1C`, the max response, negative = inhibition was -3.42%. In the case of `C=C1C(=CC=C2CCC[C@@]3(C)[C@@H]2CC[C@H]3[C@H](C)CCCC(C)C)C[C@@H](O)C[C@@H]1O`, the max response, negative = inhibition was 8.33%. Compound `COc1ccc(Cl)cc1NC(=O)C(C)Sc1nc2c(c(=O)[nH]1)CCCC2` (centres undefined) has a max response, negative = inhibition of 5.96%. `COc1ccc(-c2nc(Cn3c(=O)cc(C)c4c(C)nn(-c5ccccc5)c43)c(C)o2)c(OC)c1` was tested, and the max response, negative = inhibition was 3.2%. `Cc1ccc(CS(=O)(=O)CCC(=O)NCc2ccc(F)cc2)cc1` showed a max response, negative = inhibition of -16.2%. Work on `CCOC(=O)c1ccc(NC(=O)c2nc(SCc3ccc(F)cc3)ncc2Cl)cc1` yielded a max response, negative = inhibition of -10.3%. `Cc1[nH]c(=O)c(C(=O)/C=C/c2ccccc2)c2c1CCCC2` showed a max response, negative = inhibition of -23.7%. Compound `O=C(c1cnn(-c2ccc(F)cc2)c1-n1cccc1)N1CCN(c2ccc(F)cc2)CC1` has a max response, negative = inhibition of -3.32%. In the case of `CCOc1cc(CNC(=O)c2sc3ncnc(N(C)C4CCCCC4)c3c2C)ccc1OC`, the max response, negative = inhibition was 5.17%.
On the % scale 0 is the no-effect control and ±100 the full control effect; potency means the concentration at half of the fitted maximal effect.
